ChEMBL document CHEMBL3988442, “University of Dundee, Small-Polar-MMV Screening Library” (2021)
For some assays here: Results with a measured potency or affinity are listed apart.

How the values were obtained:
Design in all cases: scale not given: direction of the effect not stated beside the values
[1] = biological target: Protein translocase subunit SecA (Escherichia coli (strain K12)) (UniProt P10408); assay: Assay to Identify E. coli SecA ATPase Inhibitors; assay type: functional; conditions: 30 µM
Sequence of Protein translocase subunit SecA (Escherichia coli (strain K12)) (P10408 whole entry): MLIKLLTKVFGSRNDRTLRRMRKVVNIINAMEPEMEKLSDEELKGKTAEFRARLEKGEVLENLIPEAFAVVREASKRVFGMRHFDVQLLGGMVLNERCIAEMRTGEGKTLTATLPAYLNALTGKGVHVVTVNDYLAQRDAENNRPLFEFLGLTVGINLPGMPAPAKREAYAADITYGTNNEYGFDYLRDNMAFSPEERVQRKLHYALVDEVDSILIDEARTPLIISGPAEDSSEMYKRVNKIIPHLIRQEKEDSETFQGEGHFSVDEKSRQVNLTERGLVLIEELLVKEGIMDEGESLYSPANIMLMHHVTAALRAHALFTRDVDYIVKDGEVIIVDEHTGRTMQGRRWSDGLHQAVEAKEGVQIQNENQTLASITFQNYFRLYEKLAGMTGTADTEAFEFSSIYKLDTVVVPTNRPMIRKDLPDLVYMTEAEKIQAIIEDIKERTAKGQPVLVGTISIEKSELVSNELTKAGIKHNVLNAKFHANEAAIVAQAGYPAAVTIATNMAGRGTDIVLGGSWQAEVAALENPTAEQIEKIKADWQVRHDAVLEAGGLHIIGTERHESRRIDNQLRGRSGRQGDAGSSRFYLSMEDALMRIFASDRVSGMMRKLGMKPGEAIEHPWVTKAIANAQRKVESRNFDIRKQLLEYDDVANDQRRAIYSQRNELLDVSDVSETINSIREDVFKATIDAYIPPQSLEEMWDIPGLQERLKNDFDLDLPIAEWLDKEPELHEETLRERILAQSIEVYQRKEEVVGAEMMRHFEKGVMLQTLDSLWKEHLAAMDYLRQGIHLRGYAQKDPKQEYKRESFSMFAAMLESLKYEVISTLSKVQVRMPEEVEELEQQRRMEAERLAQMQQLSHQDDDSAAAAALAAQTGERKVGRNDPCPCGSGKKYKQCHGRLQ

[2] = biological target: T1, Ubiquitin-activating enzyme e1, putative (Leishmania donovani (strain BPK282A1)) (UniProt E9BSI1); assay: Leishmania donovani Ubiquitin Activating Enzyme (LdE1); assay type: functional; conditions: 30 µM
T1 sequence (whole entry): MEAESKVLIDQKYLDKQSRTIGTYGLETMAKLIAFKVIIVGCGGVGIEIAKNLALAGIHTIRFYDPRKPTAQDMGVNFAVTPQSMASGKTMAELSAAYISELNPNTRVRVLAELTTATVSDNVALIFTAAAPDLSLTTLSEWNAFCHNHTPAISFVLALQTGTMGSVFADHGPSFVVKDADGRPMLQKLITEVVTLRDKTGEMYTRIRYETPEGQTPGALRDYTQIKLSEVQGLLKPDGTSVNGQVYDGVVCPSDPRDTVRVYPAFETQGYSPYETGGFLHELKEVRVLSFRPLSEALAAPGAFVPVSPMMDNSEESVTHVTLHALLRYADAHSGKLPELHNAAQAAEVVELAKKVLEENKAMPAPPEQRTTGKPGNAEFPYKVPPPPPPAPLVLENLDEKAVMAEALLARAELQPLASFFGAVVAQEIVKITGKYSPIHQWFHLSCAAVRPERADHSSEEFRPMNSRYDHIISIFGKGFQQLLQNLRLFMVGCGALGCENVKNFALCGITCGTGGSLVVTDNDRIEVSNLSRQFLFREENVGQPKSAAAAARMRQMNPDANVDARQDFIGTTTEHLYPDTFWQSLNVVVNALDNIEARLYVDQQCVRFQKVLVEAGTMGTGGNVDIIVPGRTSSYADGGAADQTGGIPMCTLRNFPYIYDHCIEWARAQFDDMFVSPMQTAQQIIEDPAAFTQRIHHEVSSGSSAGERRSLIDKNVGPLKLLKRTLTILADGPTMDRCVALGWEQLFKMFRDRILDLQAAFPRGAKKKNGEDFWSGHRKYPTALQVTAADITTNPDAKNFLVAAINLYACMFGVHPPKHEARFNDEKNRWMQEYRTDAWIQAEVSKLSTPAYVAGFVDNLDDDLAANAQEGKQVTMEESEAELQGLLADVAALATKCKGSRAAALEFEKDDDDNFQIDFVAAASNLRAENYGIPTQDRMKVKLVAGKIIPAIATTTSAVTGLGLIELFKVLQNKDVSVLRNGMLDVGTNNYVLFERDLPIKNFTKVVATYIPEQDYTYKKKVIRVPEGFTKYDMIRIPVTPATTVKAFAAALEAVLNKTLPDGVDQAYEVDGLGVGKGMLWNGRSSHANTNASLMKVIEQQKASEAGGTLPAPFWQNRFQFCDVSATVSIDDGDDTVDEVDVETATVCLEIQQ

[3] = biological target: AMP-activated protein kinase, AMPK (Homo sapiens) (UniProt P54646+O43741+P54619+Q9UGJ0+Q9Y478+Q13131+Q9UGI9); assay: AMP-dependent Kinase enzyme assay. An in vitro enzyme assay that detects ADP turnover that is directly proportional to AMPK activity. This uses naive AMPK that is activated during the assay with MK-8722; assay type: functional; conditions: 30 µM
[4] = biological target: Sialic acid-binding Ig-like lectin 9 (Homo sapiens) (UniProt Q9Y336); assay: Hs-Siglec9 ALPHAscreen SOP 20170721; conditions: 10 µM
Sequence of Sialic acid-binding Ig-like lectin 9 (Homo sapiens) (Q9Y336 whole entry): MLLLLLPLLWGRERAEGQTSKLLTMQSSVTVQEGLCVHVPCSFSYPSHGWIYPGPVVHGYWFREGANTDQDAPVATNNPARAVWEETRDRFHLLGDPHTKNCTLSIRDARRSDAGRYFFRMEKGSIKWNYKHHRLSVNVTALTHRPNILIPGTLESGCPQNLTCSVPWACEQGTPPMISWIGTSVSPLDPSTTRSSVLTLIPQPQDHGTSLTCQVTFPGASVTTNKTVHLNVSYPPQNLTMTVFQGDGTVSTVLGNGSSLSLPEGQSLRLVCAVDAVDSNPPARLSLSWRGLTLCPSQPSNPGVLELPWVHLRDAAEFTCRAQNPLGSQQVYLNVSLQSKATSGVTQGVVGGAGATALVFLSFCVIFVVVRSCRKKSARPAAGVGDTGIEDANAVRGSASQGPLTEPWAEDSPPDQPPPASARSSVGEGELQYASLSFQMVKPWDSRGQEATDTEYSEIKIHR

[5] = test system: Trypanosoma cruzi; assay: Trypanosoma cruzi phosphomannomutase and mannose-1-phosphate guanylyltransferase assay; assay type: functional; conditions: 10 µM
[6] = biological target: T2, Arginase-2, mitochondrial (Homo sapiens) (UniProt P78540); assay: in vitro enzyme assay to detect the production of urea directly proportional to the activity of Arginase II; assay type: functional; conditions: 33.3 µM; further: in the data most compounds retested in dose-response had high values
T2 sequence (whole entry): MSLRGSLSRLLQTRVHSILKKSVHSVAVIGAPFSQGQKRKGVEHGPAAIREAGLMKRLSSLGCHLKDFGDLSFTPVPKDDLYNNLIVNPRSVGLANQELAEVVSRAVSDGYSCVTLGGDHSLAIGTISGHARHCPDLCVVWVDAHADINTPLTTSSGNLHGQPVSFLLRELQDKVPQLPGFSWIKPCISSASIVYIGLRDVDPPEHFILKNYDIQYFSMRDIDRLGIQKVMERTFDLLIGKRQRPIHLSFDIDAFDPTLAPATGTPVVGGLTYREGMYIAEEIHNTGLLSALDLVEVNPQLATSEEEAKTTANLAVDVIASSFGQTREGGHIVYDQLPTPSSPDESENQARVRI

[7] = biological target: T3, Proteasome subunit beta (Trypanosoma cruzi) (UniProt O96673); assay: Trypanosoma cruzi proteasome chymotrypsin-like activity (TcProtChymo) assay.; further: in the data most compounds retested in dose-response had high values; assay type: functional; conditions: 9.37 µM
T3 sequence (whole entry): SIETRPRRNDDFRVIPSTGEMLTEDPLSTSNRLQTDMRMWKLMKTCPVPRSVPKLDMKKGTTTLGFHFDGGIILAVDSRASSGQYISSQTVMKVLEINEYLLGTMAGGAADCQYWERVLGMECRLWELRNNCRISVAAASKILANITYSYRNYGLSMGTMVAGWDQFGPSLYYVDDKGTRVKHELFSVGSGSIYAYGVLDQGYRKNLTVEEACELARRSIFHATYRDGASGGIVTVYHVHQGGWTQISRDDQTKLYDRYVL

[8] = organism: Homo sapiens; assay: To identify inhibition of the IFN signalling (Jak-Stat) pathway via expression of an eGFP reporter gene under the control of an IFN-stimulated response element (ISRE) containing MxA promoter.; assay type: functional; conditions: 30 µM
[9] = biological target: T4, Tyrosyl-tRNA synthetase, putative (Trypanosoma cruzi (strain CL Brener)) (UniProt Q4DSP6); assay: Trypanosoma cruzi tyrosyl tRNA synthetase (TcYRS) _High Tyrosine SOP; assay type: functional; conditions: 30 µM; further: in the data most compounds retested in dose-response had high values
T4 sequence (whole entry): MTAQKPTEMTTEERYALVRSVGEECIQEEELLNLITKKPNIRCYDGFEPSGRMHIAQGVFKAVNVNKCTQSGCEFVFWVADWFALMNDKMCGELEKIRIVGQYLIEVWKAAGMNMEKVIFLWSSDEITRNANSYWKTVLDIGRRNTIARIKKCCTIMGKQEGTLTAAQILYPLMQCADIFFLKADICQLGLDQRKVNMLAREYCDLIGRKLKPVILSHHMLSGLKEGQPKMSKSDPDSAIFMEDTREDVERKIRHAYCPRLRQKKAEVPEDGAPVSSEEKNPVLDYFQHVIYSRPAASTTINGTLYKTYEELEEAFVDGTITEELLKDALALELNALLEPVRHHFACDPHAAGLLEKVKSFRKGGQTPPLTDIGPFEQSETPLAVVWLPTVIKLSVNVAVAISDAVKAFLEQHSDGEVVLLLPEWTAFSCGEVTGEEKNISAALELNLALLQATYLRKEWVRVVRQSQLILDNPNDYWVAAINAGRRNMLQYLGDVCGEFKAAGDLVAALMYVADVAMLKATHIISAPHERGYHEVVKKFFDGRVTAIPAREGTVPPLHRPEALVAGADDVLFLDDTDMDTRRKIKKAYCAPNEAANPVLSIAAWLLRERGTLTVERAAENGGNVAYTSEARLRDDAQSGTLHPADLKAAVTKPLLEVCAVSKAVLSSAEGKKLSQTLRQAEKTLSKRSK

[10] = biological target: T4, Tyrosyl-tRNA synthetase, putative (Trypanosoma cruzi (strain CL Brener)); assay: Trypanosoma cruzi tyrosyl tRNA synthetase (TcYRS) SOP; assay type: functional; conditions: 30 µM
[11] = biological target: Chromo domain-containing protein 1 (Saccharomyces cerevisiae (strain ATCC 204508 / S288c) (Baker's yeast)) (UniProt P32657); assay: ScCHD-1 Enzyme Inhibition Assay; assay type: functional; conditions: 30 µM; further: in the data most compounds retested in dose-response had high values
Sequence of Chromo domain-containing protein 1 (Saccharomyces cerevisiae (strain ATCC 204508 / S288c) (Baker's yeast)) (P32657 whole entry, the tested form may be a part): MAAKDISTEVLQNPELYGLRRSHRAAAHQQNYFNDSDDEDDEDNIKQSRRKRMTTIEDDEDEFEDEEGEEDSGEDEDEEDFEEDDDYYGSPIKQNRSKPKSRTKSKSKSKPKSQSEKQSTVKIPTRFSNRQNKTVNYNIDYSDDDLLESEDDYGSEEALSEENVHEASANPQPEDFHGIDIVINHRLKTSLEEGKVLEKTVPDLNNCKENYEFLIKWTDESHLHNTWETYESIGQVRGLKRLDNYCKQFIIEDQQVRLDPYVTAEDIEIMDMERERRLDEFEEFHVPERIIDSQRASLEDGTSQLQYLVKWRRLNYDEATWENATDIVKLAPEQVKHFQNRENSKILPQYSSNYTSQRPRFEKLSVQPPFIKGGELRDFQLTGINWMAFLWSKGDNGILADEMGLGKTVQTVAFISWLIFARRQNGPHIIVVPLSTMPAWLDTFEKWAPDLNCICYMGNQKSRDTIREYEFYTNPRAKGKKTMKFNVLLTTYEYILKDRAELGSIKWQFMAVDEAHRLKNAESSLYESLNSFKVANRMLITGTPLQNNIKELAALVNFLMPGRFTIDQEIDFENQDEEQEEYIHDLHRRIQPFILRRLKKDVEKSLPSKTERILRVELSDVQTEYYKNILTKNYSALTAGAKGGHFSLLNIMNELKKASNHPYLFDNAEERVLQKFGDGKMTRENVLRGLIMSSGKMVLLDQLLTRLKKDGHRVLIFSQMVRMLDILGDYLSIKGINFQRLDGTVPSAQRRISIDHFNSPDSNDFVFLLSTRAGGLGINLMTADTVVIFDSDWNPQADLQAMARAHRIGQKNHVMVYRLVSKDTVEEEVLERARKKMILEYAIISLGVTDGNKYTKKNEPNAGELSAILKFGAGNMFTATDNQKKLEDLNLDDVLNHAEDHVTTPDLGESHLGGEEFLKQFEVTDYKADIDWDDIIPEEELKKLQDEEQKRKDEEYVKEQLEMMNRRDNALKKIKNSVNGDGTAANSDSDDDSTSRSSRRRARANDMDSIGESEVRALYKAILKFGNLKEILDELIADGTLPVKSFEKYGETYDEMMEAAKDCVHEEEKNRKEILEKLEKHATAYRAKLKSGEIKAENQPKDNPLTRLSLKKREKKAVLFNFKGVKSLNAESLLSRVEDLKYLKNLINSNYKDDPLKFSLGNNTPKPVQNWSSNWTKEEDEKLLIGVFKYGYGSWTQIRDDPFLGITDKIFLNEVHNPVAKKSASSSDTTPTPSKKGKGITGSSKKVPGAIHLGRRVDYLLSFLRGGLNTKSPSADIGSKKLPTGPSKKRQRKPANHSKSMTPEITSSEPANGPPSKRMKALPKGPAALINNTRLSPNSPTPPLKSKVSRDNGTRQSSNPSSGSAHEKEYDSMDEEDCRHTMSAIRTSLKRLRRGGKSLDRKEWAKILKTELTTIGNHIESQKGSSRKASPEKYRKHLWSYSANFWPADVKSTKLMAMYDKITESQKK

| SMILES | Percent Effect [1] | Percent Effect [2] | Percent Effect [3] | Percent Effect [4] | Percent Effect [5] | Percent Effect [6] | Percent Effect [7] | Percent Effect [8] | Percent Effect [9] | Percent Effect [10] | Percent Effect [11] |
| --- | --- | --- | --- | --- | --- | --- | --- | --- | --- | --- | --- |
| COc1c(CNCCNC(=O)c2ccco2)c(C)nn1C | -4.26% | 2.7% | -4.46% | 0.652% | -1.39% | -0.185% | 4.31% | 11.3% | 3.96% | 11% | 0.206% |
| O=C(c1nc(COc2ccc3c(c2)OCO3)no1)N1CCCC1 | -2.38% | 1.33% | -0.332% | 4.46% | -6.88% | -12.5% | 9.98% | 3.63% | 3.17% | 5.13% | -8.92% |
| COc1cccc2c1OCC(CNC(=O)CCCN1CCOCC1)C2 (configuration not stated) | -1.74% | 5.41% | -7.92% | 19.8% | 2.05% | -0.248% | 13.1% | 11.9% | 8.6% | 18.5% | -5.59% |
| Cc1cc(-c2cnc(N3CCNC(=O)C3)nc2-c2ccc(C)o2)on1 | -8.2% | 21.3% | 3.79% | 11.1% | 1.38% | -6.76% | 11.4% | 29.2% | 5.32% | 11.5% | -16.5% |
| CCC1(CC)Cc2ccccc2-c2nc(CN(C)C)nc(O)c21 | -3.62% | 10.5% | 5% | 4.55% | 0.292% | -5.92% | 12.8% | 14.4% | 5.32% | 10.4% | -3.79% |
| Cc1cccc(-c2nc(C)nn2CC(=O)NC2CCCC2)c1 | -5.38% | 23.4% | -6.06% | 8.2% | 6.93% | 3.2% | 18.6% | 5.48% | 9.71% | 26.8% | -9.1% |
| CCC(C)(NCC(=O)Nc1ccccc1)c1nc(C)cs1 (configuration not stated) | -2.41% | 2.7% | -4.26% | 30.5% | 2.05% | 18.6% | -0.772% | -24.9% | 1.07% | 6.17% | 2.11% |
| O=C1CCc2cc(C(=O)NCc3ccc(-n4cncn4)nc3)ccc2N1 | -8% | 8.11% | -0.201% | 4.21% | -5.19% | 0.802% | -4.68% | 10.4% | 4.43% | 1.24% | 23.8% |
| O=C1OC2(CCNCC2)CN1CC(=O)N1CCCC1c1ccco1 (configuration not stated) | -3.11% | 5.41% | 1.69% | 4.82% | 0.386% | 2.86% | 19.8% | -0.46% | 5.82% | 19.5% | -4.16% |
| CCN1CCN(S(=O)(=O)c2ncn(C)c2Cl)CC1 | -6.34% | 6.94% | -0.0263% | 3.04% | -3.79% | 1.77% | 21.4% | 6.76% | 1.05% | 10.3% | -1.92% |
| CCc1nnsc1C(=O)N1CCOC(c2nc(C)n[nH]2)C1 (configuration not stated) | -5.12% | 8.86% | -2.61% | -4.1% | 0.718% | -0.215% | 8.23% | -0.829% | 5.21% | 17.7% | -30.2% |
| COc1ccccc1CC(=O)N1CCC(NCc2cc[nH]c2)CC1 | -0.99% | 18.9% | -7.09% | -3.31% | 4.92% | 5.36% | 16.3% | 5.88% | 11.9% | 23.2% | -7.56% |
| NC(=O)C1CN(Cc2c[nH]cn2)CCN(C2CCOCC2)C1 (configuration not stated) | 1.35% | 4.05% | 5.54% | 9.65% | -7.12% | 18.8% | 7.02% | 19.2% | 12.9% | 19.5% | -6.44% |
| CC(C)N1CCC(Cc2cncc(-c3ccccc3C(=O)O)n2)CC1 | -3.85% | 8% | 9.75% | 5.58% | -4.13% | 0.699% | 4.32% | 13.7% | 5.32% | 8.97% | -3.75% |
| Cc1ccc(NC(=O)Nc2cnc(N3CCN(C)CC3)nc2)c(Cl)c1 | -1.85% | 13% | 2.69% | 2.29% | 2.27% | -5.81% | 5.22% | 6.92% | 6.35% | 11.5% | -9.57% |
| CCN(CC1CN(Cc2ncc[nH]2)CCO1)c1cccnn1 (configuration not stated) | -4.66% | 8% | -8.56% | 6.93% | 1.46% | 5.21% | 16.2% | 6.04% | 4.92% | 8.64% | -4.63% |
| COCCCN1CCCN(C(C)C(=O)Nc2ccnn2C(C)C)CC1 (configuration not stated) | 0.586% | -2.7% | -1.72% | -1.48% | 0.195% | 2.08% | 13.9% | -3.67% | 4.95% | -3.66% | -4.29% |
| CCCc1n[nH]c(C2CN(Cc3nnc(C4CC4)o3)CCO2)n1 (configuration not stated) | -3.64% | 5.06% | -4.65% | 2.18% | 4.25% | -1.9% | -0.409% | 3.77% | 3.45% | 8.86% | -0.679% |
| Cc1ccc2c(ccn2CCC(=O)O)c1 | -4.82% | 0% | 0.269% | -0.473% | 1.07% | -0.744% | -2.83% | 11.2% | 1.07% | 3.7% | 0.48% |
| CS(=O)(=O)N[C@@H]1CCO[C@]2(CCN(C(=O)c3cnccn3)C2)C1 | -3.71% | 10.8% | 1.74% | -2.86% | 1.07% | 0.955% | 22.7% | 5.57% | 7.57% | 17.9% | 2.48% |
| O=C1[C@H]2CC[C@H](CN(C3CSCCSC3)C2)N1Cc1cscn1 | -0.514% | 2.74% | 6.23% | 4.75% | -8.53% | -1.2% | 18.4% | 8.4% | 8.33% | 16.1% | 1.67% |
| N#Cc1ccc(OC2CCN(C(=O)c3ccc4c(c3)OCO4)CC2)nc1 | -3.87% | 13.7% | -6.59% | 16.4% | 6.07% | -0.909% | 2.13% | 8.98% | 3.23% | 15% | -2.59% |
